# Data as given in the supplement of paper PMC4166925.
# ± gives the standard deviation of the averaged measurements. The full ranking holds about 33,000 sequences; the median of “E-score (dimensionless, -0.5 to 0.5)” is about -0.049, and the highest 2% start at about 0.37. Shown is part of a subset that was picked to be rich in the highest values.
# Tested on: T1, PmTbr T-box DNA-binding domain (GST fusion)
# T1 sequence: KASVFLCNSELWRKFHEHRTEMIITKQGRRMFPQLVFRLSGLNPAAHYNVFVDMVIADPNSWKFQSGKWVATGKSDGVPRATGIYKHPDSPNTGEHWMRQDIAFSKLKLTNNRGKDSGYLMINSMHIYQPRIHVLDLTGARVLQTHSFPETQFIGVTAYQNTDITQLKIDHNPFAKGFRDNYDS
# Experiment: PBM E-score of 8-mer (E-score (dimensionless, -0.5 to 0.5)); Tbr is Tbrain of the sea star Patiria miniata (Pm) or the sea urchin Strongylocentrotus purpuratus (Sp); higher = stronger binding preference
# Settings: the construct has about 5 more residues each side
# Procedure: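 Universal protein-binding microarray (Agilent AMADID 016060, 60-bp probes with a 35-bp variable region) incubated with 200 nM GST-fused Patiria miniata Tbr T-box DNA-binding domain (residues 272-466) in PBS pH 7.5. Scored for every ungapped 8-mer (given with its reverse complement) by the Universal PBM Analysis Suite as E-score (modified Wilcoxon-Mann-Whitney enrichment, range -0.5 to 0.5; >0.45 counts as bound) and Z-score of median probe intensity. Two replicate arrays (datasets 1 and 2).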
# 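Further: 200 nM protein in PBS on universal arrays averaged over duplicate arrays.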
row,Sequence,PBM E-score of 8-mer
1,GGACTTGA,-0.145 ± 0.015
2,AACACCTA,0.4803 ± 0.0034
3,AGGTGCGG,0.434 ± 0.011
4,CACCTGAC,0.387 ± 0.018
5,AGTGTCAA,0.447 ± 0.0063
6,GTGTGATA,0.46 ± 0.006
7,ACACCTTG,0.481 ± 0.0055
8,GTACCTAC,-0.272 ± 0.061
9,CCCATCCG,-0.108 ± 0.058
10,AATGACAT,-0.101 ± 0.054
11,CTCACCTA,0.4081 ± 0.0035
12,AGTGACGA,0.358 ± 0.016
13,AGCGTCAA,0.258 ± 0.0039
14,GGCGTGAC,0.386 ± 0.017
15,GACCTTTA,-0.207 ± 0.088
16,CATTCTTA,-0.235 ± 0.007
17,AGTGTGAT,0.463 ± 0.0063
18,ATGGTGAC,0.262 ± 0.049
19,GGTGTGAC,0.4864 ± 0.0033
20,AACTTCAC,0.0623 ± 0.061
21,CACTGCTG,-0.132 ± 0.038
22,GAACCTTA,-0.144 ± 0.042
23,AGAAGGGC,-0.11 ± 0.013
24,ATGCTATA,-0.182 ± 0.01
25,AGAACCCT,-0.229 ± 0.014

row,Sequence,PBM E-score of 8-mer
1,CTCACAAC,0.3462 ± 0.0029
2,CCCACCCG,0.105 ± 0.0088
3,GACCTTAC,-0.313 ± 0.028
4,AAGTGTCC,0.281 ± 0.011
5,AGCAGGTG,0.414 ± 0.026
6,ATTCGCGG,0.244 ± 0.039
7,TCACCTAA,0.383 ± 0.0065
8,CGTGCGAG,0.358 ± 0.018
9,ACCCACGG,-0.132 ± 0.022
10,AGCCAGAG,-0.0902 ± 0.046
11,ATCAGGTA,-0.0936 ± 0.033
12,CGGTCTTA,-0.0111 ± 0.035
13,GATGCACC,-0.0938 ± 0.034
14,TATAAGGA,-0.154 ± 0.073
15,GCGAGAAC,0.375 ± 0.01
16,ATATGTTG,0.0196 ± 0.038
17,GGTTCTTA,-0.0403 ± 0.11
18,AAGAGGTG,0.4261 ± 0.00096
19,AAGTGACG,0.4043 ± 0.003
20,CCGCTAAA,0.275 ± 0.022
21,CTGTGAGA,0.314 ± 0.0081
22,AGGTTTGG,-0.19 ± 0.043
23,CAGTGCGA,0.386 ± 0.019
24,ACACCCGA,0.422 ± 0.012
25,CTCCTGCC,-0.0358 ± 0.0023

row,Sequence,PBM E-score of 8-mer
1,AACCTGGC,0.195 ± 0.038
2,AGGGTGGC,0.191 ± 0.011
3,AATTCGCA,0.339 ± 0.032
4,GTCACAAA,0.118 ± 0.066
5,CGTGGCTA,-0.139 ± 0.056
6,AGGTGTTC,0.4091 ± 0.0032
7,CTAGTCAC,0.0813 ± 0.05
8,CCCGGTCG,-0.111 ± 0.059
9,CAGCATAC,-0.00656 ± 0.045
10,CGTGTAGA,0.0938 ± 0.0091
11,ATGCGACA,0.3323 ± 0.0011
12,ATTGACAA,0.304 ± 0.043
13,ATCTCACA,0.372 ± 0.021
14,CGGGCAGC,-0.0554 ± 0.0018
15,CGCGACAG,0.308 ± 0.014
16,CCCTGGGA,-0.131 ± 0.0026
17,CACACCGC,0.334 ± 0.027
18,ATTATCAG,-0.0355 ± 0.028
19,GTGTTACA,0.386 ± 0.013
20,AGGTGTAG,0.408 ± 0.0046
21,AAGATCGA,-0.152 ± 0.084
22,CGTGTTTA,0.0204 ± 0.033
23,AGTGTCAG,0.384 ± 0.017
24,CACCTTAA,0.385 ± 0.011
25,GTCTCTCA,0.0943 ± 0.0041

row,Sequence,PBM E-score of 8-mer
1,GGCACCCC,0.244 ± 0.03
2,CGCGTTGC,0.211 ± 0.017
3,AGTCGCAG,0.0399 ± 0.06
4,CGTGTTAG,0.354 ± 0.01
5,CGCTTTCA,0.0848 ± 0.014
6,AGCACCGG,0.0404 ± 0.045
7,ACACCGGT,0.22015 ± 2.8e-05
8,GCATAGTA,-0.202 ± 0.024
9,CAACTGAG,0.0533 ± 0.042
10,CTACTCGA,-0.0985 ± 0.018
11,AGGTGAGC,0.303 ± 0.042
12,AACAACAC,0.363 ± 0.01
13,TGTCAACA,0.378 ± 0.0046
14,CTTTCACC,0.14 ± 0.034
15,ACCAGGTC,-0.101 ± 0.039
16,GTTCCGGA,-0.29 ± 0.027
17,CGAAGATC,-0.07 ± 0.0097
18,GCTAACTA,0.212 ± 0.07
19,GGGTAGGA,-0.205 ± 0.052
20,AGTTAGCA,0.32 ± 0.023
21,CACGCAAC,0.024 ± 0.02
22,AGCAACAG,0.0636 ± 0.029
23,AGACACCC,0.259 ± 0.023
24,GGGTGAGA,0.406 ± 0.009
25,GTTGTCGA,0.241 ± 0.021

row,Sequence,PBM E-score of 8-mer
1,AAGATCTC,0.061 ± 0.054
2,GCCACACA,0.279 ± 0.031
3,CGTTCGCA,0.38 ± 0.037
4,ACGGTGCA,0.0807 ± 0.013
5,ATAGACTG,-0.0183 ± 0.043
6,CTCCTTGC,-0.127 ± 0.067
7,GCTCTGAC,-0.205 ± 0.092
8,CGCGTGAG,0.282 ± 0.004
9,ACAGGTGG,0.331 ± 0.022
10,ATTTCCCG,-0.133 ± 0.0071
11,AACCTTCG,-0.135 ± 0.0027
12,AACATGAT,-0.0409 ± 0.098
13,TGCGAAAA,0.391 ± 0.03
14,AAGTTAGC,0.192 ± 0.011
15,CTTTTACA,0.169 ± 0.025
16,ACAGACAT,0.0773 ± 0.016
17,GATATACC,-0.114 ± 0.031
18,CAACACGC,0.229 ± 0.019
19,GTTGATCA,0.0616 ± 0.0014
20,CGCTTTGC,-0.129 ± 0.036
21,ATTCTCGG,-0.082 ± 0.071
22,ACTTTTCT,0.0687 ± 0.099
23,AGGTTAAG,-0.186 ± 0.083
24,GGAGACAC,0.142 ± 0.084
25,CTGAGAAA,0.00608 ± 0.019

row,Sequence,PBM E-score of 8-mer
1,AGTGGCAA,0.304 ± 0.039
2,AACACGTC,0.399 ± 0.021
3,ACGGTGTG,0.324 ± 0.012
4,ACTGACAC,0.379 ± 0.012
5,ATCAAGCC,-0.0171 ± 0.049
6,CACCTAGA,0.324 ± 0.028
7,GTAGGTTA,-0.189 ± 0.025
8,CGTGACAC,0.398 ± 0.02
9,CTGGTGAC,0.221 ± 0.045
10,ACCCCCTG,0.0477 ± 0.028
11,GAACTATC,-0.095 ± 0.022
12,ACGTGTAA,0.31 ± 0.0077
13,CACCTCCG,0.447 ± 0.0095
14,CCACACCC,0.395 ± 0.028
15,CGGAAAAA,-0.0583 ± 0.12
16,ACCATTCG,0.233 ± 0.04
17,CTAGCGTA,0.0249 ± 0.015
18,TCTTAGCA,0.2 ± 0.017
19,CTCGAGGC,-0.039 ± 0.098
20,TACCTCAA,-0.132 ± 0.028
21,CGGCGCGA,0.317 ± 0.034
22,CGTGTCAC,0.3865 ± 0.0037
23,AAAGTGAA,-0.00138 ± 0.15
24,TGACACCA,0.427 ± 0.02
25,CGTTAGCA,0.394 ± 0.012

row,Sequence,PBM E-score of 8-mer
1,TTAGTGAA,-0.048 ± 0.037
2,ATCACCTA,0.392 ± 0.022
3,CGGGGTTA,-0.195 ± 0.071
4,AATACTTG,-0.0724 ± 0.093
5,GCTTCACA,0.301 ± 0.014
6,CCCAGGGG,-0.162 ± 0.093
7,GATGGCGA,0.1142 ± 0.00067
8,CGCACCGC,0.222 ± 0.063
9,CTGTGTCA,0.216 ± 0.027
10,GGACACAC,0.101 ± 0.0014
11,AGGCGTGC,0.158 ± 0.011
12,CGTGACTC,0.0879 ± 0.021
13,CACTTAAA,0.158 ± 0.01
14,CAGACAGC,0.0475 ± 0.042
15,TGCGTTAA,0.109 ± 0.017
16,GATAGGCA,-0.121 ± 0.014
17,GCTCCACA,-0.0189 ± 0.02
18,CCTCACAC,0.475 ± 0.005
19,ACGTGTCC,0.0892 ± 0.034
20,CACCTAGC,0.418 ± 0.0047
21,CTGACCAC,0.0865 ± 0.013
22,GTAGAACA,-0.0515 ± 0.048
23,ACTGCTGG,-0.191 ± 0.0095
24,AGAGTTAT,-0.0216 ± 0.013
25,CCACTTAG,-0.0105 ± 0.01

row,Sequence,PBM E-score of 8-mer
1,GCCACCAC,0.122 ± 0.08
2,TCGAAAGA,-0.172 ± 0.05
3,AGTGACAA,0.4196 ± 0.0018
4,GAACTACA,0.0281 ± 0.036
5,CGCGCGAG,0.27 ± 0.023
6,GAGTGTCC,-0.0246 ± 0.07
7,ACACTCCT,0.228 ± 0.019
8,ACACTCCG,0.3818 ± 0.0019
9,GGGCGTTA,0.276 ± 0.0092
10,GCAGGTCA,0.103 ± 0.027
11,CTGTGTTA,0.158 ± 0.045
12,CCTTTGGC,0.0109 ± 0.046
13,ACAACGCA,0.105 ± 0.03
14,CACCTATC,0.399 ± 0.0088
15,GTGTGTTA,0.274 ± 0.012
16,AATTAAGG,-0.152 ± 0.064
17,CAAGTTGA,0.116 ± 0.0034
18,AAAGTCCG,-0.00454 ± 0.029
19,TAGTTCGA,0.16 ± 0.056
20,ATGTGAGC,0.0849 ± 0.0062
21,CTGTCGGA,0.101 ± 0.044
22,CCCAGATA,-0.233 ± 0.14
23,GATAACCC,0.0272 ± 0.031
24,AAGGTGAT,0.424 ± 0.021
25,CGTGTTGA,0.295 ± 0.028

row,Sequence,PBM E-score of 8-mer
1,CTGGCACC,0.411 ± 0.018
2,CACCTAGG,0.436 ± 0.01
3,TACACCTA,0.371 ± 0.026
4,GGCAACAA,0.05 ± 0.0035
5,AGTGCTAC,0.276 ± 0.031
6,ACCGGTCC,-0.276 ± 0.048
7,AGCGCGTG,0.27 ± 0.025
8,CTAGGTTC,-0.0841 ± 0.0095
9,CACAAGTG,0.367 ± 0.0037
10,CCACCCTC,0.0601 ± 0.017
11,CGCCAAGC,0.0166 ± 0.082
12,TATGACAA,0.0436 ± 0.061
13,CTCGTCAC,0.3943 ± 0.0029
14,GATTCACC,-0.167 ± 0.0053
15,AGTGACAG,0.357 ± 0.0084
16,AGAGGTCA,-0.0997 ± 0.006
17,CTCCTCAG,-0.0996 ± 0.015
18,CGTTCAAG,-0.177 ± 0.028
19,AAAGTGGC,0.234 ± 0.005
